Experimental findings from PubChem BioAssay (NCI) are described below.

Test systems include HCT-15 colon; HT29 colon; SNB-75 CNS; SNB-19 CNS; PC-3 prostate; UACC-62 melanoma; LOX IMVI melanoma; SK-MEL-28 melanoma; SK-MEL-2 melanoma; EKVX NSCLC; SN12C renal; UO-31 renal; TK-10 renal; ACHN renal; CAKI-1 renal; A498 renal; CCRF-CEM leukemia; MOLT-4 leukemia; SK-MEL-5 melanoma; U251 CNS.
What all share (experiment): NCI-60 one-dose screen, 48 h (100 = growth as untreated, 0 = no growth, -100 = all killed)
Details in all cases: 10 µM unless noted

Molecules are shown by their SMILES. The panel holds about 83,000 compounds, 20% with a hit somewhere; the sample as a whole holds those more often.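 Single-concentration screen, 48 h exposure, 96-well plates. Endpoint: percent growth. Below 10 = active.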 Unmarked numbers belong to inactive results. The source made the active and inactive calls.

Consider `CC(NC(N)=S)c1ccccc1` (centres undefined), for which the growth in the experiment on HCT-15 colon was 104%; in the experiment on HT29 colon, 110%; in the experiment with SNB-75 CNS it was 95.1%; in the experiment with SNB-19 CNS, 102%; in the experiment with PC-3 prostate, 108%; with UACC-62 melanoma it was 101%. Also, the growth in the experiment with LOX IMVI melanoma was 85%; in the experiment on SK-MEL-28 melanoma, 110%; with SK-MEL-2 melanoma, 120%; in the experiment on EKVX NSCLC, 103%; in the experiment on SN12C renal, 98.3%; in the experiment with UO-31 renal, 93.2%. In addition, the growth with TK-10 renal was 99%; in the experiment on ACHN renal it was 108%; with CAKI-1 renal, 104%; in the experiment on A498 renal, 98.1%; in the experiment with CCRF-CEM leukemia it was 129%; in the experiment on MOLT-4 leukemia, 98.8%.

For the compound `O=C1/C(=C/c2ccccc2Cl)CCc2ccccc21`, the growth in the experiment with HCT-15 colon is 104%; in the experiment on HT29 colon, 97.2%; in the experiment with SNB-75 CNS, 105%; in the experiment on SNB-19 CNS, 89.7%; in the experiment on PC-3 prostate, 95.6%; in the experiment with SK-MEL-5 melanoma, 102%. Further, the growth in the experiment on UACC-62 melanoma was 94.2%; in the experiment on LOX IMVI melanoma it was 91.7%; in the experiment with SK-MEL-28 melanoma it was 101%; with SN12C renal, 94.6%; with UO-31 renal, 97.4%; in the experiment on TK-10 renal, 89.4%. In addition, the growth was 112% in the experiment on ACHN renal and 81.8% in the experiment with CAKI-1 renal.

In the case of `O=C1C2C(C(=O)N1CC[Se][Se]CCN1C(=O)C3C(C1=O)[C@H]1C=C[C@@H]3C1)[C@H]1C=C[C@@H]2C1` (some centres undefined), the growth with HCT-15 colon was 1.11% (active); in the experiment on HT29 colon it was -8.38% (active); in the experiment with SNB-19 CNS, -55.5% (active); in the experiment on U251 CNS it was -90.5% (active); in the experiment with PC-3 prostate it was -12.8% (active); in the experiment on SK-MEL-5 melanoma, -53.9% (active). Also, the growth was -60.8% (active) in the experiment on UACC-62 melanoma; -26% (active) in the experiment with LOX IMVI melanoma; -3.71% (active) with SK-MEL-28 melanoma; -53.3% (active) in the experiment on SK-MEL-2 melanoma; -56% (active) in the experiment with EKVX NSCLC; 3.39% (active) in the experiment with SN12C renal. Further, the growth with UO-31 renal was -84.4% (active); in the experiment with TK-10 renal, -70.2% (active); in the experiment with ACHN renal it was -52.2% (active); in the experiment with CAKI-1 renal, -87.7% (active); with CCRF-CEM leukemia, 2.3% (active); with MOLT-4 leukemia, 1.28% (active).

On to `O=C1/C(=C/c2ccc(F)cc2)Cc2ccccc21`, for which the growth in the experiment with HCT-15 colon was 94.6%; in the experiment with HT29 colon, 91%; in the experiment with SNB-75 CNS, 83.4%; in the experiment with SNB-19 CNS it was 92.3%; with PC-3 prostate, 97.8%; with SK-MEL-5 melanoma, 99.9%. Moreover, the growth with UACC-62 melanoma is 95.1%; with LOX IMVI melanoma, 103%; in the experiment on SK-MEL-28 melanoma, 105%; in the experiment on SN12C renal, 99.5%; with UO-31 renal, 92.5%; with TK-10 renal, 96.7%. Further, the growth in the experiment on ACHN renal is 98.2%; in the experiment on CAKI-1 renal it was 113%; in the experiment with MOLT-4 leukemia it was 98.3%.

As to `O=C(Nc1nc(-c2ccc(Cl)cc2)cs1)c1cc(-c2ccc(Br)cc2)nc2ccc(Cl)cc12`, the growth is 10.8% with HCT-15 colon; 9.1% (active) with HT29 colon; 32.7% with SNB-75 CNS; 56% in the experiment with SNB-19 CNS; 40.2% in the experiment with PC-3 prostate; 14% with SK-MEL-5 melanoma. For the same compound, the growth with LOX IMVI melanoma is 20.3%; in the experiment with SK-MEL-28 melanoma, 52.9%; with SK-MEL-2 melanoma, 22.8%; in the experiment on EKVX NSCLC it was 77.3%; with SN12C renal, 35.8%; with UO-31 renal, 34.7%. Moreover, the growth with TK-10 renal is 130%; in the experiment on ACHN renal it was 63.6%; with CAKI-1 renal, 81.4%; with CCRF-CEM leukemia, 39.2%; in the experiment on MOLT-4 leukemia, 18.5%.

In the case of `COC(=O)c1c(NC(=O)CSc2nnnn2-c2ccc(OC)cc2)sc(C)c1C`, the growth in the experiment with HCT-15 colon was 101%; in the experiment with HT29 colon it was 107%; in the experiment on SNB-75 CNS, 79.4%; in the experiment with SNB-19 CNS, 102%; in the experiment with PC-3 prostate, 85%; in the experiment on SK-MEL-5 melanoma, 115%. The growth is 91.2% in the experiment with LOX IMVI melanoma; 108% in the experiment on SK-MEL-28 melanoma; 18.8% in the experiment on SK-MEL-2 melanoma; 74.8% with EKVX NSCLC; 81.6% in the experiment on SN12C renal; 84.6% with UO-31 renal. The growth in the experiment with TK-10 renal was 152%; in the experiment with ACHN renal, 87.3%; with CAKI-1 renal, 102%; in the experiment on A498 renal, 110%; with CCRF-CEM leukemia it was 83.8%; in the experiment with MOLT-4 leukemia it was 90.8%.

Turning to `COc1ccc(CC(=O)Nc2nn3c(-c4cc(C(F)(F)F)cc(C(F)(F)F)c4)nnc3s2)cc1`, the growth with HCT-15 colon is 62.4%; in the experiment with HT29 colon, 83.7%; with SNB-19 CNS it was 70.1%; in the experiment with U251 CNS it was 70.4%; in the experiment on PC-3 prostate, 84.8%; in the experiment on SK-MEL-5 melanoma, 2.85% (active). The growth in the experiment on UACC-62 melanoma was 28.6%; in the experiment with LOX IMVI melanoma, 52.3%; in the experiment on SK-MEL-28 melanoma it was 84.5%; with EKVX NSCLC it was 67.4%; with SN12C renal, 64.7%; with UO-31 renal it was 74%. In addition, the growth in the experiment with ACHN renal is 81.9%; in the experiment with A498 renal it was 79.9%; in the experiment with CCRF-CEM leukemia, 49.9%; in the experiment on MOLT-4 leukemia, 65.7%.

With `c1ccc(Nc2ccc(Nc3nc(-c4ccccc4)nc4ccccc34)cc2)cc1`, the growth in the experiment on HCT-15 colon is 37.5%; with HT29 colon, 29.7%; in the experiment with SNB-19 CNS it was 100%; in the experiment with U251 CNS, 77%; with PC-3 prostate, 74%; in the experiment on SK-MEL-5 melanoma it was 90.3%. In addition, the growth was 86.6% in the experiment on UACC-62 melanoma; 52.4% in the experiment with LOX IMVI melanoma; 93.7% in the experiment with SK-MEL-28 melanoma; 83.1% in the experiment with SK-MEL-2 melanoma; 87.1% in the experiment with EKVX NSCLC; 87.9% with SN12C renal. In addition, the growth was 63.7% in the experiment with UO-31 renal; 98.5% in the experiment with TK-10 renal; 71.2% in the experiment on CAKI-1 renal; 52.7% in the experiment with CCRF-CEM leukemia; 53% in the experiment with MOLT-4 leukemia.

In the case of `COc1ccc2c(c1)c(CC(=O)[Se]C)c(C)n2C(=O)c1ccc(Cl)cc1`, the growth with HCT-15 colon was 14.9%; in the experiment with HT29 colon, 2.05% (active); in the experiment with SNB-19 CNS, 24%; in the experiment on U251 CNS, 14.9%; in the experiment on PC-3 prostate, 24.2%; with SK-MEL-5 melanoma it was -63.9% (active). Moreover, the growth in the experiment on LOX IMVI melanoma is -69.5% (active); in the experiment on SK-MEL-28 melanoma it was -7.85% (active); in the experiment on SK-MEL-2 melanoma, 12.4%; in the experiment on EKVX NSCLC it was -26.7% (active); with SN12C renal it was -4.23% (active); in the experiment on UO-31 renal, 14.7%. Further, the growth in the experiment with TK-10 renal was -58.4% (active); with ACHN renal, 10.4%; with CAKI-1 renal, -35.1% (active); with CCRF-CEM leukemia, 13%.
